Laboratory results: PubChem BioAssay
The source made the active and inactive calls.

Tests used:
[1] = tested on: PRMT1 (protein arginine N-methyltransferase 1); test: small molecules binding arginine methyltransferase PRMT1 – biochemical, small-molecule microarray, 635 nm fluorescence, primary screen (AID 1088); settings: higher = more signal;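 note: binding of Prmt1 protein to compounds spotted on small-molecule microarray slides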
[2] = growth effects on S. cerevisiae YJM789 – YJM789 clinical isolate, OD600, 24 h, basal, primary screen (AID 1089); settings: higher = more signal, called active from +8 up or from −8 down;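 note: growth of clinical yeast isolate S. cerevisiae YJM 789 seeded 1000 cells per well; test concentration not given here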
[3] = S. pombe growth modifiers, basal conditions – strain 972, OD600, 24 h, no modulator, primary screen (AID 1090);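 note: basal condition with compound alone and no growth modifier present; test concentration not given here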; settings: S. pombe 972 growth, higher = more signal, called active from +8 up or from −8 down
[4] = budding yeast growth modifiers under rapamycin – strain BY4716, OD600, 96 h, primary screen (AID 1091); note: test concentration not given here; settings: S. cerevisiae BY4716 + rapamycin, higher = more signal, called active from +8 up or from −8 down
[5] = target: Torsin-1A-interacting protein 2 (Homo sapiens) (UniProt Q8NFQ8); test: small molecules binding lysate-expressed LULL1 – cell lysate, human LULL1 lysate, 635/667 nm fluorescence, primary screen (AID 1092); settings: small-molecule microarray, hLULL1 lysate binding, 635 nm fluorescence; higher = more signal;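 note: probe is lysate of COS7 cells overexpressing human LULL1; score merges per-feature 667 nm fluorescence with signal-to-noise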
[6] = optical density change of DRC41 E. coli – strain DRC41, OD650, 24 h, E. coli filamentation project, primary screen (AID 1093);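 note: MC1000 strain lacking acrAB efflux and sulA so SOS filamentation is blocked; test concentration not given here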; settings: E. coli DRC41 growth, higher = more signal, called active from +8 up or from −8 down
[7] = probe aLefty2 binding to arrayed compounds – biochemical, biotinylated probe, 635/667 nm fluorescence, primary screen (AID 1094); settings: small-molecule microarray, higher = more signal;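 note: score merges spot fluorescence near 667 nm with spot signal-to-noise ratio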
[8] = tested on: Noggin (protein binding on small-molecule microarray); test: small molecules binding Noggin protein – biochemical, 635/667 nm fluorescence, primary screen (AID 1095); settings: 635 nm fluorescence, higher = more signal;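 note: score merges 667 nm feature fluorescence with signal to noise over triplicate slides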
[9] = target: Neurogenic locus notch homolog protein 3 (Homo sapiens) (UniProt Q9UM47); test: small molecules binding NOTCH3 protein – biochemical, 635/667 nm fluorescence, primary screen (AID 1096); settings: small-molecule microarray, 635 nm fluorescence, higher = more signal
[10] = probe aEGFR binding to arrayed compounds – biochemical, biotinylated probe, 635/667 nm fluorescence, primary screen (AID 1097); settings: small-molecule microarray, higher = more signal;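 note: probe is a biotinylated anti-EGFR antibody binding compounds printed on slides; score combines fluorescence near 667 nm and signal to noise of each spot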

Sequence of Neurogenic locus notch homolog protein 3 (Homo sapiens) (Q9UM47 whole entry, looked up): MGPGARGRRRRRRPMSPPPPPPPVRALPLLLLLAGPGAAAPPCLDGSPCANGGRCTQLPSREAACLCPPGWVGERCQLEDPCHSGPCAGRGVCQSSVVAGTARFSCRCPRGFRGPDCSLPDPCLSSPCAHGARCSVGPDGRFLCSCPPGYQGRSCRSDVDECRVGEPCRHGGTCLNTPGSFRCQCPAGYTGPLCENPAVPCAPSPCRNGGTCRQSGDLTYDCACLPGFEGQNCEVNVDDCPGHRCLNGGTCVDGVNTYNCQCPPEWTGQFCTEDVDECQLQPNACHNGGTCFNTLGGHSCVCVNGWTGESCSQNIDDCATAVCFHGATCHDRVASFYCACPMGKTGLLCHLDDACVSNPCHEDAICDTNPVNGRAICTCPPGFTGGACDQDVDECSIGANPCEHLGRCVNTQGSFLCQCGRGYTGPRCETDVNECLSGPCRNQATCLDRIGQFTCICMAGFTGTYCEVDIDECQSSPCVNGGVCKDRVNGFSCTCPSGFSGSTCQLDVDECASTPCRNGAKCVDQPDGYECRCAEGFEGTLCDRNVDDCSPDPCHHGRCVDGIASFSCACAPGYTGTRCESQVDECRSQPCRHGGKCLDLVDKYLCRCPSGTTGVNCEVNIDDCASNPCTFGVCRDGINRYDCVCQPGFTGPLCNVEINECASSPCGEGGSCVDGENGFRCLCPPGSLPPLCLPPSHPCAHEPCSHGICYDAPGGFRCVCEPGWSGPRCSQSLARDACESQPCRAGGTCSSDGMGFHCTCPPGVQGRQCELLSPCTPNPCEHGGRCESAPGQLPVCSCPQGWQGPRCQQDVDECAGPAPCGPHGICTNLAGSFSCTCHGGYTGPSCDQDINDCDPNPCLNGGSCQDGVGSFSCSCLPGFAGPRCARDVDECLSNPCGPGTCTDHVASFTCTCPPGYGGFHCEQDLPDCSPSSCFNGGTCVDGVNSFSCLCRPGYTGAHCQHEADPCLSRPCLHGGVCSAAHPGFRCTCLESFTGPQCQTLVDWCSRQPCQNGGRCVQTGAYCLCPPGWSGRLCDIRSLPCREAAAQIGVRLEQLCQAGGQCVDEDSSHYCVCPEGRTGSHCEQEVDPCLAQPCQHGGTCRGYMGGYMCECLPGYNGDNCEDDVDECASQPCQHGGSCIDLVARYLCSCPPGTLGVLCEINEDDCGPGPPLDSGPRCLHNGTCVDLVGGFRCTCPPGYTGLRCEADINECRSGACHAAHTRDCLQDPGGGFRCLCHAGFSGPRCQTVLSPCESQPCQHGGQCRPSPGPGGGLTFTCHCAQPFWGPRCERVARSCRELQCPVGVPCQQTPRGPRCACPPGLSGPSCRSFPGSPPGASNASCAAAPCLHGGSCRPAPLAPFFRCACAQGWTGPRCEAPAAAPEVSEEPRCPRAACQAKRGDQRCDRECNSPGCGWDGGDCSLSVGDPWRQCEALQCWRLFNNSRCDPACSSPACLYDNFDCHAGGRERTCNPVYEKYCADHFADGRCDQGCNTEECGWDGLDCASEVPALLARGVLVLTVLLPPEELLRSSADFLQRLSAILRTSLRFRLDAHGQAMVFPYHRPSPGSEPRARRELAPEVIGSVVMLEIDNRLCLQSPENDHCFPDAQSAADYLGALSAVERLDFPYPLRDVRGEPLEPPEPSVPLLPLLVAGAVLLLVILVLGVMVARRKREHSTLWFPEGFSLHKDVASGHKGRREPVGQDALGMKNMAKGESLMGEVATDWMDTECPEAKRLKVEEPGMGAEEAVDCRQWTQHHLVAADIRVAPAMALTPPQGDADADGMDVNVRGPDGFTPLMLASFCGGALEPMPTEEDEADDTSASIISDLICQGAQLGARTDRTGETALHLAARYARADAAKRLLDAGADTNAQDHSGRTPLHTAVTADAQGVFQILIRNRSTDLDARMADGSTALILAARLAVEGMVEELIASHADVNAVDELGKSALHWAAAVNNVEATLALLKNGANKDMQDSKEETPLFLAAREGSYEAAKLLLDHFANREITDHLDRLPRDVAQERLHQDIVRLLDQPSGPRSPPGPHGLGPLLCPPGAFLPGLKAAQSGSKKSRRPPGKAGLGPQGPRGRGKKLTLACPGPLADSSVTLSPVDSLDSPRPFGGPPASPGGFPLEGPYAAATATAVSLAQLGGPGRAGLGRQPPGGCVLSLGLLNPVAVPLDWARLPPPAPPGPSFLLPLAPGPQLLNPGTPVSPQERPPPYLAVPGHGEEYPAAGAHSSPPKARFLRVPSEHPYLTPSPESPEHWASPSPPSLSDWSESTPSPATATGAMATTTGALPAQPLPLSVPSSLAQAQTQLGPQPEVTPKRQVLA
Sequence of Torsin-1A-interacting protein 2 (Homo sapiens) (Q8NFQ8 whole entry, looked up): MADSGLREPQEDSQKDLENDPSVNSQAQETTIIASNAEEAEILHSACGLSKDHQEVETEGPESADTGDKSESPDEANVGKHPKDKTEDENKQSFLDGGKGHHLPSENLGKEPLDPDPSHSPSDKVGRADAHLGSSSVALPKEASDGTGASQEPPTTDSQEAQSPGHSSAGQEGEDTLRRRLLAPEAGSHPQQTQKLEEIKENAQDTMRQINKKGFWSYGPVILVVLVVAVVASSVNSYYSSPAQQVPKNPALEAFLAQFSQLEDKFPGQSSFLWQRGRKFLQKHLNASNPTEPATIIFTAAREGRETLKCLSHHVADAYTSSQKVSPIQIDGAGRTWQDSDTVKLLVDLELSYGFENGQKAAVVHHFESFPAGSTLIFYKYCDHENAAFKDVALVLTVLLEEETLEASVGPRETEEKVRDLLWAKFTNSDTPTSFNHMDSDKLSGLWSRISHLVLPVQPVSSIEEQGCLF

Row | Structure (SMILES) | composite z-score [1] | z-score [2] | z-score [3] | z-score [4] | composite z-score [5] | z-score [6] | composite z-score [7] | composite z-score [8] | composite z-score [9] | composite z-score [10]
1 | CC(=O)NCCCC[C@@H]1NC(=O)[C@@H]2C[C@H](C(=O)NCc3ccc(F)cc3)[C@H](c3cccc(OCCO)c3)N2C1=O | 0.631 | 0.592 (inactive) | 0.16 (inactive) | 0.205 (inactive) | 2.43 | 0.496 (inactive) | 0.207 | 0.584 | -0.515 | -0.0953
2 | C=CC[C@]1(C(=O)O)N=C(c2ccc(OCCCO)cc2)O[C@H]1c1ccccc1 | 0.707 | -0.435 (inactive) | -2.83 (inactive) | -1.08 (inactive) | 3.29 | 0.597 (inactive) | -0.0199 | -1.1 | -0.888 | -0.0936
3 | COc1ccc([Si](C)(C)[C@@H]2[C@@H](CCO)O[C@]3(C(=O)N(Cc4ccccc4)c4ccccc43)[C@H]2C)cc1 | 1.06 | 0.566 (inactive) | 0.124 (inactive) | 1.24 (inactive) | 0.955 | 1.73 (inactive) | -0.228 | 0.0139 | 0.167 | -0.143
4 | O=C1OCCC=C[C@H]2OC34C=CCN(Cc5ccccc5)C(=O)[C@H]3N(CCO)C(=O)[C@@H]4C12 (stereo not given in full) | -1.05 | -2.04 (inactive) | -4.14 (inactive) | -1.5 (inactive) | -0.89 | 2.71 (inactive) | -0.172 | -0.526 | -0.634 | -0.304
5 | C=CC[C@@]1(C(=O)N2CCOCC2)N=C(c2ccc(OCCCO)cc2)O[C@@H]1c1ccccc1 | 0.142 | 0.509 (inactive) | -1.61 (inactive) | 0.352 (inactive) | 2.71 | 1.33 (inactive) | 0.0634 | -0.506 | -1.35 | -0.0728
6 | Cc1cc(C)c(C(O)C2C=CC3C(=O)N(C)C(=O)C3N2N2CCCCC2)c(C)c1 (stereo not given) | 1.54 | -0.133 (inactive) | 1.08 (inactive) | -0.376 (inactive) | 2.99 | -0.587 (inactive) | 0.433 | 0.521 | 1.06 | 0.301
7 | COC(=O)c1c(CC[C@@H](CO)NC(=O)N[C@H](Cn2cc(-c3cncn3C)nn2)C(C)C)oc(C(C)=O)c1C(=O)OC | 1.09 | -0.177 (inactive) | -1.26 (inactive) | -0.164 (inactive) | 1.47 | 2.3 (inactive) | -0.0617 | 0.209 | 0.149 | 0.19
